Source: PubChem BioAssay
HSF1 inh = HSF1 inhibitors in luciferase reporter cells, primary screen, cell-based, NIH3T3, luminescence. NIH3T3-HGL HSE-luciferase, MG132-induced, luminescence 8 h; hits give low values. activity change, negative = inhibition, % at 7.5 µM (by protocol). 300,000 compounds, 0.77% hits;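 active means more than half of replicate wells show activity change below -50%, luminescence cut by over half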;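 further: luciferase reports HSF-1 transcriptional activity via heat shock element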
dFosB act-1 = activators of delta FosB homodimer, primary screen, biochemical, fluorescence polarization, TAMRA-CDK5 oligo, single point | purified delta FosB; percent of positive-control signal above neutral wells | activation, % at 25 µM | 340,000 compounds, 0.99% hits | AID 493131, 2011;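 active means mean activation above about 17%, with every replicate also reaching it, limit read from the data, passing the limit was not always enough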
Target sequence (P13346 whole entry, looked up): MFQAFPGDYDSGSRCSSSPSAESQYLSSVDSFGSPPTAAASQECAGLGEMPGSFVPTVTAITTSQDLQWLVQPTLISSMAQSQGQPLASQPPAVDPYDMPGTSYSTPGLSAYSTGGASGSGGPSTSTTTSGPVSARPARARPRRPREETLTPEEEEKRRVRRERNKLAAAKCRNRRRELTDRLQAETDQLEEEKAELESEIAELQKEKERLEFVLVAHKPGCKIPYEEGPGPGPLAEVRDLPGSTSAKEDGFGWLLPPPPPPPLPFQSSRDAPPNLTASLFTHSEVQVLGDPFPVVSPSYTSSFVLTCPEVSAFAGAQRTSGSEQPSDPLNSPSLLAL
HSF1 activator = HSF-1 activators, primary screen, NIH3T3-HGL cells, MG132 stress, luminescence, single point; NIH3T3-HGL HSF-1 luciferase reporter, 8 h; 100% = twice DMSO control signal; activation, % at 9 µM; 300,000 compounds, 1.7% hits; AID 504408, 2011;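 active means mean replicate activation of at least 50% with a set share of replicates each reaching 50%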
HSP90 inh = HSP90 inhibitors, primary screen, cell lysate, luminescence; inhibition, % at 5.6 µM; 290,000 compounds, 0.91% hits; Rabbit reticulocyte lysate, luciferase refolding luminescence, 3 h;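 active means inhibition above the screen-wide mean plus 3 SD, computed separately per campaign, cut at about 16% in these data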;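 further: inhibitors lower the luminescence because luciferase stays unfolded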
Platelet DG rel = inhibitors of platelet dense granule secretion, primary screen, cell-based, MLPCN, human platelets. 300,000 compounds, 0.22% hits. human platelet-rich plasma, SFLLRN dense granule ATP release, luminescence. inhibition, %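 (compounds screened at 7.5 µM in platelet-rich plasma)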;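 active means mean replicate score, as percent of positive control, at or above 50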
MPTP block = mitochondrial permeability transition pore inhibitors, primary screen, biochemical, isolated mouse mitochondria, absorbance. 360,000 compounds, 1.4% hits. inhibition, % at 10 µM. AID 602449, 2012. Ca2+ swelling absorbance, 30 min;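 active means inhibition of 50% or more, scaled per plate between neutral and stimulator controls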
dFosB act-2 = activators of mouse delta FosB DNA binding, confirmation, biochemical, fluorescence polarization, TAMRA-CDK5 oligo, cherry-picked samples. shares compounds with dFosB act-1. purified delta FosB; normalised: neutral wells 0, positive control 100. activation, % at 24.9 µM. 2,400 tested, under 10 active. AID 588690, 2011;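 active means highest replicate activation at or above 34% and every replicate reaching that threshold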;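 further: higher polarization means more probe DNA bound by delta FosB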
Each line names hits and unclear results; the compound was inactive in the other large screens (follow-up assays come after a bar, where shown). Compounds with a hit are over-represented: about 4.9% of the library has one in this group of screens.

CCOc1cc(C(=O)Nc2ccc3c4c(cccc24)C(=O)N3CC)cc(OCC)c1OCC	dFosB act-1 24, HSF1 activator inconclusive | dFosB act-2 inactive
CSc1ccc(/C=C/C(=O)OCC(=O)c2ccc[nH]2)cc1	dFosB act-1 22 (no result: HSF1 inh, HSF1 activator, HSP90 inh, Platelet DG rel) | dFosB act-2 inactive
CC(C)CN(C(=O)COC(=O)CSc1ccccc1)c1c(N)n(Cc2ccccc2)c(=O)[nH]c1=O	dFosB act-1 29 (no result: HSP90 inh) | dFosB act-2 inactive
O=C(COc1ccc2c(-c3ccccc3)cc(=O)oc2c1)Nc1ccc(CN2CCOCC2)cc1	dFosB act-1 27 | dFosB act-2 inactive
Nc1nc(NCc2ccco2)nc(N2CCCCCC2)c1[N+](=O)[O-]	none
COC(=O)c1ccccc1S(=O)(=O)NNC(=O)c1nn(C)c(=O)c2ccccc12	none (no result: HSF1 inh, HSF1 activator, HSP90 inh, Platelet DG rel)
CC(=O)Nc1ccc(Sc2ncccc2C(=O)Nc2cc(Cl)cc(Cl)c2)cn1	dFosB act-1 82 | dFosB act-2 inactive
Cc1ccc(NC(=O)Cn2nnc(-c3ccccc3NC(=O)c3cccs3)n2)cc1	dFosB act-1 48 | dFosB act-2 inactive
CCn1c(=O)c2[nH]c(SC)nc2n(CC)c1=O	none (no result: HSF1 inh, dFosB act-1, HSF1 activator, HSP90 inh, Platelet DG rel)
COc1ccc(C(=O)Nc2nnc(S(=O)(=O)N(C)Cc3ccc(F)cc3)s2)cc1OC	dFosB act-1 23 | dFosB act-2 inactive
NNc1nc(Nc2ccc([N+](=O)[O-])cc2)nc(N2CCCCCC2)n1	dFosB act-1 67 | dFosB act-2 inactive
O=C(Nc1ccccc1C(=O)NC(Cc1ccccc1)C(=O)O)c1ccccc1 (configuration not stated)	none
COc1ccc(C(C)=O)cc1CSc1nc2ccccc2c(=O)n1-c1ccccc1	none
CC1(C(=O)NS(=O)(=O)c2ccccc2C(F)(F)F)CCN1C(=O)c1cccc(F)c1 (configuration not stated)	none (no result: HSF1 inh, dFosB act-1, HSF1 activator, HSP90 inh, Platelet DG rel)
O=C(NC1CCN(Cc2ccccc2)CC1)c1cccc(S(=O)(=O)Nc2ccc(SC(F)F)cc2)c1	dFosB act-1 26 (no result: HSF1 inh, HSF1 activator, HSP90 inh, Platelet DG rel) | dFosB act-2 inactive
Cc1ccc2c(C)nc(N/C(N)=N/S(=O)(=O)c3ccccc3)nc2c1	dFosB act-1 25.3 | dFosB act-2 inactive
CCCCCCCC/C=C\CCCCCCCC(=O)NCCO	none (no result: HSF1 inh, HSF1 activator, HSP90 inh, Platelet DG rel)
CC(C)(C)NC(=O)C(c1ccc(F)cc1)N(Cc1ccco1)C(=O)c1csnn1 (configuration not stated)	none
NC(=O)c1nsc(C(=O)N(c2ccccc2F)C(C(=O)NCc2ccc(F)cc2)c2ccc(O)cc2)c1N (configuration not stated)	dFosB act-1 43.6 | dFosB act-2 inactive
CNc1cnc(-c2cccc(C(=O)N3CCOCC3)c2)cn1	none (no result: HSF1 inh, dFosB act-1, HSF1 activator, HSP90 inh, Platelet DG rel)
CCCCn1nc(C(=O)NNC(=O)c2ccncc2)c2ccccc2c1=O	none
O=C(Nc1ccc2oc(-c3ccccc3)nc2c1)c1ccc2c(c1)OCCO2	dFosB act-1 42 | dFosB act-2 inactive
CCn1c(=S)sc2c(=O)n(CC(=O)Nc3ccc(OC)c(Cl)c3)c(C)nc21	dFosB act-1 28 | dFosB act-2 inactive
N#C/C(=C/c1ccc(F)cc1)c1nnc(NC(=O)c2ccccc2)s1	dFosB act-1 21 | dFosB act-2 inactive
O=C(Cn1c(=O)oc2ccccc21)Nc1ccc(S(=O)(=O)N2CCCCC2)cc1	dFosB act-1 60 | dFosB act-2 inactive
Cn1c(=O)c(=O)n(C)c2cc(S(=O)(=O)N3CCCC3C(=O)Nc3ccc(F)cc3)ccc21 (configuration not stated)	none
O=C(N/N=C/c1ccc(-c2cccc([N+](=O)[O-])c2)o1)c1ccccc1O	dFosB act-1 22, HSF1 activator 58 | dFosB act-2 inactive
Cc1ccc(NC(=O)Cn2c(=O)n(CCCC(=O)NCc3ccco3)c(=O)c3ccccc32)cc1	dFosB act-1 32.3 | dFosB act-2 inactive
Cc1cc(C(=O)COc2ccccc2Cl)c(C)n1-c1ccc2c(c1)OCO2	none
O=C(COc1ccccc1)Nc1nc2cc3c(cc2s1)OCO3	dFosB act-1 27.7 | dFosB act-2 inactive
COc1ccc(-c2ncc3ccccn23)cc1OC	none
O=C(CCc1nc2ccccc2c(=O)[nH]1)NCCN1C(=O)S/C(=C\c2ccc(OC(F)F)cc2)C1=O	dFosB act-1 47 (no result: HSF1 inh, HSF1 activator, HSP90 inh, Platelet DG rel) | dFosB act-2 inactive
COc1ccc(Nc2ccc(OC)cc2)cc1	none (no result: dFosB act-1)
O=C(/C=C/c1ccc(F)cc1)NC(=S)Nc1ccccc1C(=O)NC1CCCCC1	dFosB act-1 22 (no result: HSF1 inh, HSF1 activator) | dFosB act-2 inactive
O=C(NCC(=O)N(c1ccc2c(c1)OCO2)C(C(=O)NC1CCCC1)c1cccs1)c1ccco1 (configuration not stated)	dFosB act-1 50 | dFosB act-2 inactive
CCc1cccc(OCC(=O)Nc2cc(Cl)ccc2-n2cncn2)c1	none (no result: HSF1 inh, HSF1 activator, HSP90 inh, Platelet DG rel)
O=C(COc1ccc(F)cc1)Nc1cc(Cl)ccc1-n1cncn1	HSF1 inh inconclusive, dFosB act-1 26.2 (no result: HSP90 inh) | dFosB act-2 inactive
CC(=O)Nc1ccc2nc(NC(=O)COc3ccc(C)cc3)sc2c1	dFosB act-1 19.3 | dFosB act-2 inactive
O=C(Cn1c(=O)oc2ccccc21)Nc1ccc(Cl)cc1	none
COc1ccc(C(=O)Nc2nc3cc(OC)c(OC)cc3c(=O)[nH]2)cc1	dFosB act-1 25 (no result: HSF1 inh, HSF1 activator, Platelet DG rel) | dFosB act-2 inactive
COc1ccc(CNC(=O)CSc2nnc3c(n2)[nH]c2ccc(OC)cc23)cc1	dFosB act-1 40.0 | dFosB act-2 inactive
C#CCOCCOCCOCCNc1nc(N2CCN(C(=O)[C@H](CCC(=O)O)n3cc(C(N)CO)nn3)CC2)nc(N2CCN(C(=O)[C@H](CCC(=O)O)n3cc(C(N)CC(C)C)nn3)CC2)n1 (some centres not stated)	none (no result: dFosB act-1, HSP90 inh, MPTP block)
COc1ccc(COc2cc(-c3cccc(OC)c3)nc3ccc(NC(=O)c4cccnc4)cc23)cc1	dFosB act-1 19 | dFosB act-2 inactive
COCCn1c(=NC(=O)c2ccc(S(=O)(=O)N3CCc4ccccc4C3)cc2)sc2cc(OC)ccc21	none
O=c1c2ccc(Cl)cc2[nH]c(=S)n1Cc1cccnc1	dFosB act-1 20 | dFosB act-2 inactive
Cc1csc(Nc2nc(N)c(C(=O)Nc3cc(Cl)ccc3F)o2)n1	dFosB act-1 20 | dFosB act-2 inactive
COc1ccc(Cl)cc1N1C(=NC(=O)C2CCCO2)SC2CS(=O)(=O)CC21 (configuration not stated)	none
